The nature of test [1]: NCI Yeast Anticancer Drug Screen. Data for the rad50 strain (AID 155).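 Further: 0% = growth of vehicle-only cultures of the same strain.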 Conditions: S. cerevisiae rad50 strain growth inhibition, stronger effect = higher value. The essentials: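 Relative growth inhibition (compound vs vehicle) was measured in yeast with a defined repair-gene alteration.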
The nature of test [2]: NCI Yeast Anticancer Drug Screen. Data for the mec2-1 strain (AID 157). Conditions: S. cerevisiae mec2-1 strain, stronger effect = higher value. Put shortly: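 Readout is yeast growth inhibition, normalised to vehicle-treated controls, in the mec2-1 strain exposed to compound.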
The nature of test [3]: NCI Yeast Anticancer Drug Screen. Data for the sgs1 mgt1 strain (AID 161).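 Further: 0% = growth of cultures given vehicle only.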 Conditions: S. cerevisiae sgs1 mgt1 strain, stronger effect = higher value. Put shortly: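 Percent growth inhibition was derived by comparing compound-exposed mutant yeast with vehicle-exposed cultures. The strain carries alterations in DNA damage repair.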
Test [4] is described as follows: NCI Yeast Anticancer Drug Screen. Data for the cln2 rad14 strain (AID 165).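 Further: 0% = growth equal to vehicle treated cultures.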 Conditions: S. cerevisiae cln2 rad14 strain, stronger effect = higher value. The essentials:
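Relative to vehicle controls, growth inhibition of compound-treated cln2 rad14 yeast was recorded.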

Test [5] is described as follows: NCI Yeast Anticancer Drug Screen. Data for the bub3 strain (AID 167). Conditions: S. cerevisiae bub3 mutant strain, stronger effect = higher value. Put shortly: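 Screening used yeast with an engineered genetic alteration affecting cell cycle control. Compound-exposed cultures were compared with vehicle cultures, and reduced growth was taken as inhibition.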
A short description of test [6]: NCI Yeast Anticancer Drug Screen. Data for the mlh1 rad18 strain (AID 175). Conditions: S. cerevisiae mlh1 rad18 strain growth inhibition, stronger effect = higher value. Put shortly:
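Test agents were incubated with a yeast strain of defined genotype (DNA damage repair defect). Inhibition of growth was derived by comparison with vehicle-exposed cultures.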

[7] abbreviates: at 5.0 µM (retest, dose inferred, filed as 0.5).
Setting [8] is: at 50.0 µM (retest, dose inferred, filed as 5.0).

The panel holds about 79,000 compounds, 15% with a hit somewhere; the sample as a whole holds those more often. A number with no mark means an inactive call. Active and inactive are the calls of the source. No stated cut-off is given here; in the data, active means growth inhibition above about 70%; inactive means the rest.

With `CNc1ccc(F)cc1SSc1cc(F)ccc1NC`, the growth inhibition was 97% (active) in test [1] (setting [7]); 98% (active) in test [1] (setting [8]); 99% (active) in test [1] (at 50.0 µM); 94% (active) in test [2] (setting [7]); 99% (active) in test [2] (setting [8]); 99.5% (active) in test [2] (at 50.0 µM). Further, the growth inhibition in test [3] (setting [7]) is 95% (active); in test [3] (setting [8]), 99% (active); in test [3] (at 50.0 µM) it was 99.4% (active); in test [4] (setting [7]), 10%; in test [4] (setting [8]), 99% (active); in test [4] (at 50.0 µM), 99% (active). The growth inhibition in test [5] (setting [7]) was 38%; in test [5] (setting [8]), 99% (active); in test [5] (at 50.0 µM), 99.2% (active); in test [6] (setting [7]), 97% (active); in test [6] (setting [8]) it was 99% (active); in test [6] (at 50.0 µM), 99.2% (active).
Consider `Clc1cc[c]([Sn]([O][Sn]([c]2ccc(Cl)cc2)([c]2ccc(Cl)cc2)[c]2ccc(Cl)cc2)([c]2ccc(Cl)cc2)[c]2ccc(Cl)cc2)cc1`, for which the growth inhibition in test [1] (setting [7]) is 98% (active); in test [1] (setting [8]), 95% (active); in test [1] (at 50.0 µM), 97.5% (active); in test [2] (setting [7]), 99% (active); in test [2] (setting [8]) it was 98% (active); in test [2] (at 50.0 µM), 99.3% (active). For the same compound, the growth inhibition in test [3] (setting [7]) was 99% (active); in test [3] (setting [8]), 98% (active); in test [3] (at 50.0 µM) it was 96.6% (active); in test [4] (setting [7]), 99% (active); in test [4] (setting [8]) it was 96% (active); in test [4] (at 50.0 µM), 79.5% (active). In addition, the growth inhibition in test [5] (setting [7]) was 98% (active); in test [5] (setting [8]), 97% (active); in test [5] (at 50.0 µM), 88.8% (active); in test [6] (setting [7]), 99% (active); in test [6] (setting [8]), 97% (active); in test [6] (at 50.0 µM), 98.3% (active).
Consider `S=C=NCCCCCCN=C=S`, for which the growth inhibition in test [1] (setting [7]) was 36%; in test [1] (setting [8]), 99% (active); in test [1] (at 50.0 µM), 99.6% (active); in test [2] (setting [7]) it was 41%; in test [2] (setting [8]) it was 99% (active); in test [2] (at 50.0 µM), 99.5% (active). Moreover, the growth inhibition in test [3] (setting [7]) was 59%; in test [3] (setting [8]), 99% (active); in test [3] (at 50.0 µM) it was 99.3% (active); in test [4] (setting [7]) it was 21%; in test [4] (setting [8]), 99% (active); in test [4] (at 50.0 µM), 99.3% (active). Also, the growth inhibition in test [5] (setting [7]) is 58%; in test [5] (setting [8]) it was 99% (active); in test [5] (at 50.0 µM), 99.3% (active); in test [6] (setting [7]), 79% (active); in test [6] (setting [8]), 99% (active); in test [6] (at 50.0 µM), 99.2% (active).
For `O=C(Nc1c(Cl)cc([N+](=O)[O-])cc1Cl)/C(=N\Nc1cccc(Cl)c1)c1c(O)c2ccccc2oc1=O`, the growth inhibition in test [1] (setting [7]) is 15%; in test [1] (setting [8]), 15%; in test [1] (at 50.0 µM) it was 69%; in test [2] (setting [7]), 25%; in test [2] (setting [8]) it was 25%; in test [2] (at 50.0 µM) it was 18.1%. For the same compound, the growth inhibition was 14% in test [3] (setting [7]); 14% in test [3] (setting [8]); -1% in test [3] (at 50.0 µM); 8% in test [4] (setting [7]); 8% in test [4] (setting [8]); 25.7% in test [4] (at 50.0 µM). In addition, the growth inhibition in test [5] (setting [7]) is 5%; in test [5] (setting [8]), 5%; in test [5] (at 50.0 µM), 31%; in test [6] (setting [7]) it was 26%; in test [6] (setting [8]), 26%; in test [6] (at 50.0 µM), 47.3%.
On to `O=S1(=O)CCN(c2ccccc2CC(c2c[nH]c3ccccc23)c2c[nH]c3ccccc23)CC1`, for which the growth inhibition in test [1] (setting [7]) is 29%; in test [1] (setting [8]), 90% (active); in test [1] (at 50.0 µM) it was 88.5% (active); in test [2] (setting [7]), -5%; in test [2] (setting [8]) it was 73% (active); in test [2] (at 50.0 µM) it was 74.8% (active). Further, the growth inhibition in test [3] (setting [7]) is 3%; in test [3] (setting [8]) it was 79% (active); in test [3] (at 50.0 µM) it was 87.7% (active); in test [4] (setting [7]), 5%; in test [4] (setting [8]), 62%; in test [4] (at 50.0 µM), 86.2% (active). The growth inhibition in test [5] (setting [7]) is 14%; in test [5] (setting [8]), 89% (active); in test [5] (at 50.0 µM) it was 90.6% (active); in test [6] (setting [7]) it was 34%; in test [6] (setting [8]) it was 94% (active); in test [6] (at 50.0 µM), 91.9% (active).
Regarding `CN(C)CC(O)c1cc(-c2ccc(Cl)cc2)nc2c(Cl)cc(Cl)cc12` (stereo not given), the growth inhibition in test [1] (setting [7]) is 11%; in test [1] (setting [8]), 99% (active); in test [1] (at 50.0 µM), 99.2% (active); in test [2] (setting [7]), 12%; in test [2] (setting [8]), 99% (active); in test [2] (at 50.0 µM), 99.4% (active). The growth inhibition in test [3] (setting [7]) is 41%; in test [3] (setting [8]), 99% (active); in test [3] (at 50.0 µM), 99.5% (active); in test [4] (setting [7]), 9%; in test [4] (setting [8]), 97% (active); in test [4] (at 50.0 µM) it was 99.3% (active). The growth inhibition in test [5] (setting [7]) is 8%; in test [5] (setting [8]) it was 99% (active); in test [5] (at 50.0 µM) it was 99.5% (active); in test [6] (setting [7]) it was 46%; in test [6] (setting [8]) it was 99% (active); in test [6] (at 50.0 µM), 99.4% (active).
Turning to `O=C1C=C(OCC=C(C(F)(F)F)C(F)(F)F)C(=O)c2ccccc21`, the growth inhibition in test [1] (setting [7]) is -6%; in test [1] (setting [8]), 18%; in test [1] (at 50.0 µM) it was 55.1%; in test [2] (setting [7]), 27%; in test [2] (setting [8]), 68%; in test [2] (at 50.0 µM) it was 64.8%. Also, the growth inhibition is 24% in test [3] (setting [7]); 74% (active) in test [3] (setting [8]); 66.9% in test [3] (at 50.0 µM); -1% in test [4] (setting [7]); 25% in test [4] (setting [8]); 49.4% in test [4] (at 50.0 µM). Besides, the growth inhibition in test [5] (setting [7]) is 1%; in test [5] (setting [8]), 52%; in test [5] (at 50.0 µM), 67.2%; in test [6] (setting [7]) it was 45%; in test [6] (setting [8]) it was 67%; in test [6] (at 50.0 µM), 80.3% (active).
Take `NNc1cc(Cl)ccc1Cl`: the growth inhibition is 73% (active) in test [1] (setting [7]); 93% (active) in test [1] (setting [8]); 90.7% (active) in test [1] (at 50.0 µM); 91% (active) in test [2] (setting [7]); 99% (active) in test [2] (setting [8]); 91.8% (active) in test [2] (at 50.0 µM). In addition, the growth inhibition is 57% in test [3] (setting [7]); 98% (active) in test [3] (setting [8]); 94% (active) in test [3] (at 50.0 µM); 80% (active) in test [4] (setting [7]); 98% (active) in test [4] (setting [8]); 91.8% (active) in test [4] (at 50.0 µM). Moreover, the growth inhibition was 89% (active) in test [5] (setting [7]); 99% (active) in test [5] (setting [8]); 91.5% (active) in test [5] (at 50.0 µM); 55% in test [6] (setting [7]); 100% (active) in test [6] (setting [8]); 90.7% (active) in test [6] (at 50.0 µM).
In the case of `COc1ccc(N2C(=O)C(=O)C(C(C)=O)C2=O)cc1` (stereo not given), the growth inhibition was -1% in test [1] (setting [7]); 0% in test [1] (setting [8]); 99.2% (active) in test [1] (at 50.0 µM); -2% in test [2] (setting [7]); 6% in test [2] (setting [8]); 99.3% (active) in test [2] (at 50.0 µM). Besides, the growth inhibition in test [3] (setting [7]) was 1%; in test [3] (setting [8]), 2%; in test [3] (at 50.0 µM) it was 99.4% (active); in test [4] (setting [7]) it was -4%; in test [4] (setting [8]) it was 7%; in test [4] (at 50.0 µM), 99% (active). Further, the growth inhibition was 1% in test [5] (setting [7]); 3% in test [5] (setting [8]); 99.3% (active) in test [5] (at 50.0 µM); -8% in test [6] (setting [7]); 4% in test [6] (setting [8]); 99.2% (active) in test [6] (at 50.0 µM).
On to `COc1cc(/C=N/NC(=S)Nc2ccccc2)ccc1O`, for which the growth inhibition in test [1] (setting [7]) is -20%; in test [1] (setting [8]), 13%; in test [1] (at 50.0 µM), 20.8%; in test [2] (setting [7]) it was -10%; in test [2] (setting [8]), 34%; in test [2] (at 50.0 µM), 27.4%. In addition, the growth inhibition is -7% in test [3] (setting [7]); 82% (active) in test [3] (setting [8]); 66.7% in test [3] (at 50.0 µM); -31% in test [4] (setting [7]); 9% in test [4] (setting [8]); -23.4% in test [4] (at 50.0 µM). The growth inhibition in test [5] (setting [7]) was -11%; in test [5] (setting [8]), 60%; in test [5] (at 50.0 µM), 77.7% (active); in test [6] (setting [7]), -16%; in test [6] (setting [8]) it was 49%; in test [6] (at 50.0 µM), 30.1%.
